{
  "source": "paper PMC5540273",
  "about": "(PLoS ONE, 2017);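 further: KINOMEscan kinase panel screen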",
  "data": [
    {"system": "T1, p38-gamma", "T1 construct": "gene MAPK12", "details": "concentration: 1 μM, replicates: in singlicate; n = 1", "units": {"%Inh": "%"}, "values": [
      {"smiles": "CNc1nc(-c2ccc3c(N)n[nH]c3c2)cc(N2C[C@@H](C(=O)NC3CCCCC3)OC[C@H]2C)n1", "note": "[GSK2375584]", "%Inh": 23},
      {"smiles": "COc1cccc(NC(=O)Nc2ccc(C)c(-c3ccc(C(=O)Nc4ccncc4)cc3)c2)c1", "note": "[GSK1398474]", "%Inh": 27},
      {"smiles": "Fc1ccc(-c2nn3cccc(F)c3c2-c2ccncc2)cc1", "note": "[GW475620]", "%Inh": 0},
      {"smiles": "COc1nccc(-c2c(-c3ccc(F)cc3)ncn2CCCN2CCOCC2)n1", "note": "[SB-282852]", "%Inh": 46},
      {"smiles": "COc1cc2ncnc(Nc3cccc(Br)c3)c2cc1OC.Cl", "note": "[GI230329]", "%Inh": 66},
      {"smiles": "COc1ccc(Nc2nccc(N3CCC(NC(=O)C(C)c4ccc(Cl)cc4)CC3)n2)cc1", "note": "(stereo not drawn) [GSK1379812]", "%Inh": 2},
      {"smiles": "CNC(=O)c1ccc(C)c(-n2c(C)cc(OCc3ccc(F)cc3F)c(Br)c2=O)c1", "%Inh": 0},
      {"smiles": "Cc1ccccc1-c1cc(-c2c[nH]nc2-c2ccccn2)ccn1", "note": "[GW680061]", "%Inh": 0},
      {"smiles": "Cc1ccc(NC(=O)Nc2ccccc2)cc1-c1ccc(C(=O)Nc2ccncc2)cc1", "note": "[GSK1398471]", "%Inh": 12},
      {"smiles": "COc1ccc(-c2coc3ccc(-c4nnc(C)o4)cc23)cc1", "%Inh": 0},
      {"smiles": "COc1ccc(CSc2nnc(-c3ccc4nccn4c3)o2)cc1C(F)(F)F", "%Inh": 3},
      {"smiles": "CC(=O)c1cccc(NC(=O)NC2CCN(c3ccnc(Nc4ccc(F)cc4)n3)C2)c1", "note": "(stereo not drawn) [GSK1379710]", "%Inh": 3},
      {"smiles": "CCn1c(-c2ccccc2)nc2cnccc21", "note": "[SB-733416]", "%Inh": 0},
      {"smiles": "COc1ccc(CSc2nnc(-c3ccc4ncsc4c3)o2)cc1C(F)(F)F", "%Inh": 0},
      {"smiles": "CC(=O)c1c(C)c2cnc(Nc3ccc(N4CCNCC4)cn3)nc2n(C2CCCC2)c1=O", "%Inh": 6},
      {"smiles": "CCCCc1nn2ncccc2c1-c1ccnc(NC2CC2)n1", "note": "[GW684374]", "%Inh": 0},
      {"smiles": "COc1cccc(C2=C(Nc3cc(Cl)c(O)c(Cl)c3)C(=O)NC2=O)c1", "note": "[SB-390767]", "%Inh": 0},
      {"smiles": "Cc1ccc(-c2nc(Nc3ccncc3)c3ccccc3n2)s1", "note": "[GSK189015]", "%Inh": 12},
      {"smiles": "Nc1ncnc2occ(-c3ccc4c(c3)CCN4C(=O)Cc3cc(F)ccc3F)c12", "note": "[GSK2645446]", "%Inh": 7},
      {"smiles": "Cn1cncc1-c1cc2c(Nc3ccc(OCc4ccccc4)cc3)ncnc2cn1", "note": "[GW281179]", "%Inh": 0},
      {"smiles": "Cl.Cl.Cl.N#Cc1ccc(CCNc2nccc(-c3cccc(CN4CCNCC4)c3)n2)cc1", "note": "[GSK2137462]", "%Inh": 27},
      {"smiles": "COC(=O)C(NC(=O)NC1CCN(c2ccnc(Nc3ccc(F)cc3)n2)C1)c1ccccc1", "note": "(stereo not drawn) [GSK1379712]", "%Inh": 23},
      {"smiles": "O=C(Nc1n[nH]c2cc(-c3ccsc3)ccc12)C1CC1", "note": "[SB-732932]", "%Inh": 28},
      {"smiles": "FC(F)(F)c1ccccc1-c1cc(-c2c[nH]nc2-c2ccccn2)ccn1", "note": "[GW679396]", "%Inh": 0},
      {"smiles": "COC(=O)C(Cc1ccccc1)NC(=O)NC1CCN(c2ccnc(Nc3ccc(F)cc3)n2)C1", "note": "(stereo not drawn) [GSK1379714]", "%Inh": 12},
      {"smiles": "Cc1ccc(NC(=O)c2ccc(Cl)cc2)cc1-c1ccc(C(=O)Nc2ccncc2)cc1", "note": "[GSK1398467]", "%Inh": 0},
      {"smiles": "Cc1c(Cn2c3ccccc3n3c(=O)cc(N4CCOCC4)nc23)cccc1C(F)(F)F", "note": "[GSK2306394]", "%Inh": 0},
      {"smiles": "Fc1ccc(-c2nc[nH]c2-c2ccncc2)cc1", "note": "[SB-217360]", "%Inh": 39},
      {"smiles": "O=c1cc(N2CCOCC2)nc2n(Cc3ccccc3F)ccn12", "note": "[GSK2297428]", "%Inh": 0},
      {"smiles": "CCn1c(-c2c(N)noc2C)nc2cnccc21", "note": "[SB-737856]", "%Inh": 0},
      {"smiles": "COc1ccc(Nc2nccc(-c3ccc(NC(=O)c4cc5cc(F)ccc5[nH]4)cc3)n2)cc1", "note": "[GSK1229496]", "%Inh": 1},
      {"smiles": "CSc1ccc(-c2nc3n(c2-c2ccncc2)CCC3)cc1", "note": "[SKF-105561]", "%Inh": 30},
      {"smiles": "CC(C)c1ccc(O)cc1Nc1ccnc2ccc(C(F)(F)F)cc12", "note": "[GW482059]", "%Inh": 0},
      {"smiles": "COc1ccc(Nc2nccc(N3CCC(NC(=O)c4cc5ccccc5s4)C3)n2)cc1", "note": "(stereo not drawn) [GSK1379738]", "%Inh": 9},
      {"smiles": "Nc1cccc(-c2ccc3c(N)n[nH]c3c2)n1", "note": "[GSK2192730]", "%Inh": 0},
      {"smiles": "COc1cccc(CNC(=O)NC2CCN(c3ccnc(Nc4ccc(F)cc4)n3)C2)c1", "note": "(stereo not drawn) [GSK1379723]", "%Inh": 0}
    ]}
  ]
}
